# Columns and labels:
# Assay in all cases: DAPPL (digital affinity profiling via proximity ligation, sequencing); 10 mM Tris-HCl pH 7.5, 50 mM NaCl, 1 mM DTT, 4% glycerol, room temperature, 30 min; GST-TFs on glutathione beads, 16-mer random dsDNA library, 0.1% formaldehyde crosslink after washing; high values mean tight binding
# [1] = molecular target: T1, FEV (Homo sapiens, UniProt Q99581 1-238); conditions: protein: recombinant; tags: N-terminal GST; dsDNA, one strand shown
# T1 sequence: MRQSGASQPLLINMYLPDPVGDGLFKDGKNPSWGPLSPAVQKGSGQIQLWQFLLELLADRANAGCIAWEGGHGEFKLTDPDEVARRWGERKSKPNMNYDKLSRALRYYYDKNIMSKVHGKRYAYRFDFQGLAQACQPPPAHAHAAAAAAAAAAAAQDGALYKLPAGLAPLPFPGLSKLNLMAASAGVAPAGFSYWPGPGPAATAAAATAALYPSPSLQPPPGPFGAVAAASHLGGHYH
# Summary of the method: (§1)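 Binding signal is each hexamer's read frequency for a factor divided by its frequency in the tag-only sample. The factors were GST-fused human transcription factors from yeast, captured on glutathione beads, DNA-barcoded and pooled with that sample. Pools were incubated with 200 nmole of a random double-stranded 16-mer DNA library in Tris/NaCl/DTT/glycerol buffer at room temperature for 30 min, then washed, crosslinked with 0.1% formaldehyde, proximity-ligated with BsaI/T4 ligase (1 h, 37 °C), PCR-amplified and sequenced on an Illumina NextSeq500.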
# [2] = molecular target: ETV5 (Homo sapiens, UniProt P41161 1-510); conditions: protein: recombinant; tags: N-terminal GST; dsDNA, one strand shown
# Summary of the method: as §1
# [3] = molecular target: HSF1 (Homo sapiens, UniProt Q00613 1-529); conditions: protein: recombinant; tags: N-terminal GST; chain copies: 3; dsDNA, one strand shown
# Summary of the method: as §1
# [4] = molecular target: T2, SPIC (Homo sapiens, UniProt Q8N5J4 1-248); conditions: protein: recombinant; tags: N-terminal GST; dsDNA, one strand shown
# T2 sequence: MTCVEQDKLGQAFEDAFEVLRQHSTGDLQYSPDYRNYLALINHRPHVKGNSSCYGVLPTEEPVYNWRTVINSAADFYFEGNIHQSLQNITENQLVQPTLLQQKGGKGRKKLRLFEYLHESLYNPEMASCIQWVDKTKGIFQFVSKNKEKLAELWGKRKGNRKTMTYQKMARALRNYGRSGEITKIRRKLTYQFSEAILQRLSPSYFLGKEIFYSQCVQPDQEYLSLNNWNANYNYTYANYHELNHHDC
# Summary of the method: as §1
# [5] = molecular target: ELF4 (Homo sapiens, UniProt Q99607 1-663); conditions: protein: recombinant; tags: N-terminal GST; dsDNA, one strand shown
# Summary of the method: as §1
# [6] = molecular target: T3, ETV2 (Homo sapiens, UniProt O00321 1-342); conditions: protein: recombinant; tags: N-terminal GST; dsDNA, one strand shown
# T3 sequence: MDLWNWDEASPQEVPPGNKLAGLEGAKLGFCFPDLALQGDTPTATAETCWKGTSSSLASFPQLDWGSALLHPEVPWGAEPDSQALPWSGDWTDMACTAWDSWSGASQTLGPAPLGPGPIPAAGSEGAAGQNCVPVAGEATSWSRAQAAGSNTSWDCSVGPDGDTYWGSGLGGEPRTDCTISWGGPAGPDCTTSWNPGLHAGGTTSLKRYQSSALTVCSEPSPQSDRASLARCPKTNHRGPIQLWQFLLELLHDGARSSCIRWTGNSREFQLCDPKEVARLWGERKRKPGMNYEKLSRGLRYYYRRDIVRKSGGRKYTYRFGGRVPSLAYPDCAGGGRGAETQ
# Summary of the method: as §1
# [7] = molecular target: T4, ELF3 (Homo sapiens, UniProt P78545 1-371); conditions: protein: recombinant; tags: N-terminal GST; dsDNA, one strand shown
# T4 sequence: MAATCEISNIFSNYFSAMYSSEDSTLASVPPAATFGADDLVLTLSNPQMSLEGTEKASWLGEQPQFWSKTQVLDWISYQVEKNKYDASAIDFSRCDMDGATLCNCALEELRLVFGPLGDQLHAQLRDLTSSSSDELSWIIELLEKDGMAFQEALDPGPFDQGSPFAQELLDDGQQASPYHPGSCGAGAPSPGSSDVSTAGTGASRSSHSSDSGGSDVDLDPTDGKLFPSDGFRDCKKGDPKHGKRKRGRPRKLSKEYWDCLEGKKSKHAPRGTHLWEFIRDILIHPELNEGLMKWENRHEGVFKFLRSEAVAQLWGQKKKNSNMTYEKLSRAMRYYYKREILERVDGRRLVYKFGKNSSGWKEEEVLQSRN
# Summary of the method: as §1
# [8] = molecular target: CRX (Homo sapiens, UniProt O43186 1-299); conditions: protein: recombinant; tags: N-terminal GST; dsDNA, one strand shown
# Summary of the method: as §1
# [9] = molecular target: ETV1 (Homo sapiens, UniProt P50549 1-477); conditions: protein: recombinant; tags: N-terminal GST; dsDNA, one strand shown
# Summary of the method: as §1
# [10] = molecular target: T5, ERF (Homo sapiens, UniProt P50548 1-548); conditions: protein: recombinant; tags: N-terminal GST; dsDNA, one strand shown
# T5 sequence: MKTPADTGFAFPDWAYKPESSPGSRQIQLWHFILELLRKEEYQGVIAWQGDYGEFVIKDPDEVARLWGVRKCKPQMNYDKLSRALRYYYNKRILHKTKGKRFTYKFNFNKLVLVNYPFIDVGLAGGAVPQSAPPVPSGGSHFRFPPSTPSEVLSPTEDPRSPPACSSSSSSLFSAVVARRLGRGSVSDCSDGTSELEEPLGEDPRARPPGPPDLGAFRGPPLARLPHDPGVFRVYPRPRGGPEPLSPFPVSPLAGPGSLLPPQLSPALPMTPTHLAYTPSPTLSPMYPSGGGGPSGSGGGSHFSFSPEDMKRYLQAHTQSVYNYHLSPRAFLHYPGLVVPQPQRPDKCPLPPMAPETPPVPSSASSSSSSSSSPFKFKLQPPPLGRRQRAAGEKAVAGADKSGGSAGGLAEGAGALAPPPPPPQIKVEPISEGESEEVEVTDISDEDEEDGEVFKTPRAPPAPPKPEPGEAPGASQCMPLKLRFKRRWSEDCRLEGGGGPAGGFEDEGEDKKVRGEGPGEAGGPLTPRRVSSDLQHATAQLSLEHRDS
# Summary of the method: as §1
# [11] = molecular target: T6, ETV3L (Homo sapiens, UniProt Q6ZN32 1-361); conditions: protein: recombinant; tags: N-terminal GST; dsDNA, one strand shown
# T6 sequence: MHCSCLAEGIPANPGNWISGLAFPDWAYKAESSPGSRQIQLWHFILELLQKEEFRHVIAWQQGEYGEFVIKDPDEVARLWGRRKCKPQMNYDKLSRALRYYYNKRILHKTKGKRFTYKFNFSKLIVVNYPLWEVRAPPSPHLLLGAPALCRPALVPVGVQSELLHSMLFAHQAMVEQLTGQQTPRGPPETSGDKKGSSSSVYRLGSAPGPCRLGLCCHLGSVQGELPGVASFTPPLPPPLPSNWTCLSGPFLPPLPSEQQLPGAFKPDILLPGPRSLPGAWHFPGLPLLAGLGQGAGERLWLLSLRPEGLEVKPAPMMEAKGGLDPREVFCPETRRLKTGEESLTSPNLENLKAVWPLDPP
# Summary of the method: as §1
# [12] = molecular target: T7, ETS2 (Homo sapiens, UniProt P15036 1-469); conditions: protein: recombinant; tags: N-terminal GST; dsDNA, one strand shown
# T7 sequence: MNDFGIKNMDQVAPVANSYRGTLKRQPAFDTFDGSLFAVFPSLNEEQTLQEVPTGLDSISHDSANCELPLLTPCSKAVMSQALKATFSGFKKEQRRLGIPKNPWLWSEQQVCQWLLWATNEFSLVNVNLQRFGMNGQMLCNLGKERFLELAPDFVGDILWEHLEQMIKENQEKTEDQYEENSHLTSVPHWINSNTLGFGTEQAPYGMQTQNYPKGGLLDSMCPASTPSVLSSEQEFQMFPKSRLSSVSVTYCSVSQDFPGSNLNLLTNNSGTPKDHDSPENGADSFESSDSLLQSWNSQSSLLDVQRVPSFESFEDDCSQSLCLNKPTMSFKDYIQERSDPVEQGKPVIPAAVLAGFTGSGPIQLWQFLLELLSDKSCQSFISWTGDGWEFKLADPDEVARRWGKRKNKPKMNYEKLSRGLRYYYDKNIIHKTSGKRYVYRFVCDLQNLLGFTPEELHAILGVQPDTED
# Summary of the method: as §1
# [13] = molecular target: T8, SPDEF (Homo sapiens, UniProt O95238 1-335); conditions: protein: recombinant; tags: N-terminal GST; dsDNA, one strand shown
# T8 sequence: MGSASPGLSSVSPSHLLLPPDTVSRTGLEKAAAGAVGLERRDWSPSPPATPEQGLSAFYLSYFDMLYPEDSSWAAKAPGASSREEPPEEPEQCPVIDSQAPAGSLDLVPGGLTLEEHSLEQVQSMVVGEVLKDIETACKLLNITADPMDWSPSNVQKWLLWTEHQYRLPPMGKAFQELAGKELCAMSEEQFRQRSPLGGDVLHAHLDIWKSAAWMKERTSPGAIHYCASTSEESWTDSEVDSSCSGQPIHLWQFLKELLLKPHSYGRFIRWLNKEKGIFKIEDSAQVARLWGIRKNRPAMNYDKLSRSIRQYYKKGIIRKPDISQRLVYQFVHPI
# Summary of the method: as §1
# [14] = molecular target: T9, ETV7 (Homo sapiens, UniProt Q9Y603 1-341); conditions: protein: recombinant; tags: N-terminal GST; dsDNA, one strand shown
# T9 sequence: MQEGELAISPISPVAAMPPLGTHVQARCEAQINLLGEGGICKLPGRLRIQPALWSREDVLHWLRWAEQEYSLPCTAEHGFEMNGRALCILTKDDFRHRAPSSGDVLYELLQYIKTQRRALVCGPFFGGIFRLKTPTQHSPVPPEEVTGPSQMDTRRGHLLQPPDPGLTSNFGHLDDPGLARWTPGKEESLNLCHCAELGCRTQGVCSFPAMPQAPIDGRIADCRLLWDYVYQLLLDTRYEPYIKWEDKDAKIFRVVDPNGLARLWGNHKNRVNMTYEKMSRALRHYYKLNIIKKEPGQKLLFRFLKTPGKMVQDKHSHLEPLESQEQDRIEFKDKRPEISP
# Summary of the method: as §1
# [15] = molecular target: T10, ETV3 (Homo sapiens, UniProt P41162-2 1-143); conditions: protein: recombinant; tags: N-terminal GST; dsDNA, one strand shown
# T10 sequence: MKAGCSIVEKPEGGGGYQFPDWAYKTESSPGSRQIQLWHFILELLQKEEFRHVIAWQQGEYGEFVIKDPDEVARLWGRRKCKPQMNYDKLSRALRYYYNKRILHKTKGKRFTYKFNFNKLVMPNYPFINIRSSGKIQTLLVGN
# Summary of the method: as §1
# [16] = molecular target: ETV6 (Homo sapiens, UniProt P41212 1-452); conditions: protein: recombinant; tags: N-terminal GST; dsDNA, one strand shown
# Summary of the method: as §1
# Sequence of ETV1 (P50549 whole entry): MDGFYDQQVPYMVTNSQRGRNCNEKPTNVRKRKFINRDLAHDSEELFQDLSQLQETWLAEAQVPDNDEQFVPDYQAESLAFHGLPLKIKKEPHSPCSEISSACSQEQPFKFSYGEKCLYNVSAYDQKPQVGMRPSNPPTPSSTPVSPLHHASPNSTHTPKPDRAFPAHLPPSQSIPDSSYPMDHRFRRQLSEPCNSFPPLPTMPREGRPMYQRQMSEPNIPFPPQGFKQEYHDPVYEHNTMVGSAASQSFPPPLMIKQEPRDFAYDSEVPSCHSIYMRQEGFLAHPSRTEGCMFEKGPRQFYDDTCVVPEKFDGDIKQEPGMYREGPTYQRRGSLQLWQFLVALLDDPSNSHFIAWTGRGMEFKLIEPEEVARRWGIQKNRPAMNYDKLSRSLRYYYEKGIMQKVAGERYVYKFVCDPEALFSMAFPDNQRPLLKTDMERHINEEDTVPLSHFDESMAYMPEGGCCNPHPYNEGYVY
# Sequence of ETV6 (P41212 whole entry): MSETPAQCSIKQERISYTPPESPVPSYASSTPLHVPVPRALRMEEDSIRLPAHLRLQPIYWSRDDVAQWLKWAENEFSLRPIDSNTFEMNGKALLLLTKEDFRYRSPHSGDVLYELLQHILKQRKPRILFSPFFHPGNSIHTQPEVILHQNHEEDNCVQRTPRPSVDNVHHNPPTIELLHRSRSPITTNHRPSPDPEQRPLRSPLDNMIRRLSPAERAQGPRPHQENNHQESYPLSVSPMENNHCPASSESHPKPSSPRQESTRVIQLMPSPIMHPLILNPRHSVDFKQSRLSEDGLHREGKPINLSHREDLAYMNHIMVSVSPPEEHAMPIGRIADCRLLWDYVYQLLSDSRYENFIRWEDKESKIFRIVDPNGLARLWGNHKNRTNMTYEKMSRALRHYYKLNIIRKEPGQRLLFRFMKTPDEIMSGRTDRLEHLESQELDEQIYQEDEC
# Sequence of CRX (O43186 whole entry): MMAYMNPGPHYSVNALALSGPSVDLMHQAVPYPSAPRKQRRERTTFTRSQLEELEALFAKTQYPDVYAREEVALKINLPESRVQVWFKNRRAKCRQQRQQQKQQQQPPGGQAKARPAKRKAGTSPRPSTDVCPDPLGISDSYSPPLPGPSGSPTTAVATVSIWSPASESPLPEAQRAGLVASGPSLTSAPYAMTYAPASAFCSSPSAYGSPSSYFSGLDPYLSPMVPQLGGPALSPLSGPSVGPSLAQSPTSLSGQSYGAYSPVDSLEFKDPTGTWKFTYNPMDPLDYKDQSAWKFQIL
# Sequence of ETV5 (P41161 whole entry): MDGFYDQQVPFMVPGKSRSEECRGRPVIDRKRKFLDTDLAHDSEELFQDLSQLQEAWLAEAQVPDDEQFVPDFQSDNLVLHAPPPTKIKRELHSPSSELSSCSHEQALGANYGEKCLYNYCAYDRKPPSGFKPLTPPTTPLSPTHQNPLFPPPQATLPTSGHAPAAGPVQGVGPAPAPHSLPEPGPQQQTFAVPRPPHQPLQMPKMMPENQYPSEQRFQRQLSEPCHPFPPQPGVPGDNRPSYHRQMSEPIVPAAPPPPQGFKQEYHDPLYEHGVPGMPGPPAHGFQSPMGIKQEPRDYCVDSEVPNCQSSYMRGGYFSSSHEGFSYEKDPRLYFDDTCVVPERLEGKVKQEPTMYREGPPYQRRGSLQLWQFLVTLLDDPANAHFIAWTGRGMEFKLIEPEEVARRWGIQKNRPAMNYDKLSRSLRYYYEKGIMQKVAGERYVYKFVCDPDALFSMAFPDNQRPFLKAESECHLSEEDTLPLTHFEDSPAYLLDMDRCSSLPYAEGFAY
# Sequence of HSF1 (Q00613 whole entry): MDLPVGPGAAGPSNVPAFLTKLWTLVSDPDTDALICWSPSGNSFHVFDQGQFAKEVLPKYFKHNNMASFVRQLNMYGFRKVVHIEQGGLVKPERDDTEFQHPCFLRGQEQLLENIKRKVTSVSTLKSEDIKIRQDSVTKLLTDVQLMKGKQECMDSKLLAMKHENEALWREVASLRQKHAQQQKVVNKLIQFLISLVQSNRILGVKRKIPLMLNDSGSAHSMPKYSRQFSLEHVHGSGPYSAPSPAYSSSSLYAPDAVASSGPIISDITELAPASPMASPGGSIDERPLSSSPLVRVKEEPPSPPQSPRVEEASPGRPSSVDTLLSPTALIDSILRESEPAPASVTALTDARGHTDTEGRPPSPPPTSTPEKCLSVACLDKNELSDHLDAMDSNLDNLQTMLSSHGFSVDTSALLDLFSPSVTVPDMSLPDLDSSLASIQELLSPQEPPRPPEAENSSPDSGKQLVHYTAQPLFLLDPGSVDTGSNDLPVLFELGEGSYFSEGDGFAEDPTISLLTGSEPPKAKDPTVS
# Sequence of ELF4 (Q99607 whole entry): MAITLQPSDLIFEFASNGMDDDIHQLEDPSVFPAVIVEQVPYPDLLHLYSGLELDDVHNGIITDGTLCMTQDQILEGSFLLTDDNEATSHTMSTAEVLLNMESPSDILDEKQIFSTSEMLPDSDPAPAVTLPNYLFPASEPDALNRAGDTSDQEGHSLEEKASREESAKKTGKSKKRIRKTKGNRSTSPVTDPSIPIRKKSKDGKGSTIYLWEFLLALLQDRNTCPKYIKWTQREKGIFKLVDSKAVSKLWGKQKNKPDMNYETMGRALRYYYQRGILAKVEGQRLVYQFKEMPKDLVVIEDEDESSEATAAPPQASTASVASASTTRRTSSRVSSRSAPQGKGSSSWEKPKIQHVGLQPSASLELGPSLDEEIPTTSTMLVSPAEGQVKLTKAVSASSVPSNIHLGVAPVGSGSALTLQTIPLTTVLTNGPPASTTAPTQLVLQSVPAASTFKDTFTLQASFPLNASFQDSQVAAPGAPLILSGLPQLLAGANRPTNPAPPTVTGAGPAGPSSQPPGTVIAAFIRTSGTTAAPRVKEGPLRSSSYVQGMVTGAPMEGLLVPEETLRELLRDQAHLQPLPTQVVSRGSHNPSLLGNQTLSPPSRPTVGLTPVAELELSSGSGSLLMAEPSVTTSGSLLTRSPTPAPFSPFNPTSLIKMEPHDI
sequence,measurement,setting,value
ATCAAT,binding signal,[1],"1.05 fold enrichment (6-mer frequency, TF over GST control)"
same,binding signal,[2],"1.1 fold enrichment (6-mer frequency, TF over GST control)"
same,binding signal,[3],"1.14 fold enrichment (6-mer frequency, TF over GST control)"
same,binding signal,[4],"1.06 fold enrichment (6-mer frequency, TF over GST control)"
same,binding signal,[5],"1.1 fold enrichment (6-mer frequency, TF over GST control)"
same,binding signal,[6],"1.16 fold enrichment (6-mer frequency, TF over GST control)"
same,binding signal,[7],"1.12 fold enrichment (6-mer frequency, TF over GST control)"
same,binding signal,[8],"1.32 fold enrichment (6-mer frequency, TF over GST control)"
same,binding signal,[9],"1.06 fold enrichment (6-mer frequency, TF over GST control)"
same,binding signal,[10],"1.15 fold enrichment (6-mer frequency, TF over GST control)"
same,binding signal,[11],"1.03 fold enrichment (6-mer frequency, TF over GST control)"
same,binding signal,[12],"1.05 fold enrichment (6-mer frequency, TF over GST control)"
same,binding signal,[13],"1.03 fold enrichment (6-mer frequency, TF over GST control)"
same,binding signal,[14],"1.12 fold enrichment (6-mer frequency, TF over GST control)"
same,binding signal,[15],"1.14 fold enrichment (6-mer frequency, TF over GST control)"
same,binding signal,[16],"1.07 fold enrichment (6-mer frequency, TF over GST control)"
